The text below walks through data of PubChem BioAssay (NCATS).

Records with an inconclusive call do not appear. Unmarked numbers belong to inactive results. The source made the active and inactive calls. The call rests on the fitted dose curve; in most records, active means well fitted curve in the direction sought with a large enough effect; inconclusive means small, poorly fitted or top-dose-only effect, or another doubt; inactive means no such curve, though single readings can be large; an effect the other way counts as inactive or inconclusive.

Assay [1] is described as follows: qHTS of pediatric cancer cell lines to identify multiple opportunities for drug repurposing: Primary screen for A673 cells (AID 1347092). Further: nearly all actives have a fitted effect of over 45% in size. Further: potency means the concentration at half of the fitted maximal effect. On activity change, negative = cytotoxic: on the % scale 0 is the no-effect control and ±100 the full control effect. The method in brief:
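Titration-based qHTS on A673 cells: MIPE compounds spanned 11 points (0.78 nM to 46 µM final), NPC compounds 8 points (0.59 nM to 46 µM final). Viability after 48 h was measured by ATP luminescence.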

The nature of assay [2]: qHTS of pediatric cancer cell lines to identify multiple opportunities for drug repurposing: Primary screen for SK-N-MC cells (AID 1347093). Further: potency means the concentration at half of the fitted maximal effect.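 On activity change, negative = cytotoxic: series mostly up to about 46 µM; plate controls were DMSO neutral control for no effect and bortezomib for full effect.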 The method in brief: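 Metabolically active cells were quantified by ATP-dependent luminescence (CellTiter-Glo, 15 min at room temperature) following 48 h treatment. Cells had been plated at 500-1,000 per well and settled for 5 h beforehand.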
For orientation: qHTS replaces the single test concentration by a dilution series.

The nature of assay [3]: qHTS of pediatric cancer cell lines to identify multiple opportunities for drug repurposing: Primary screen for NB-EBc1 cells (AID 1347095). Further: potency means the concentration at half of the fitted maximal effect.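 On activity change, negative = cytotoxic: plate controls were DMSO neutral control for no effect and bortezomib for full effect.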 A digest of the protocol: (§1)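 ATP-based luminescence (CellTiter-Glo) quantifies viability after a 48-hour exposure. Compounds are dosed across 8 or 11 final concentrations; DMSO and 2.3 µM bortezomib serve as controls.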
Assay [4] can be described thus: qHTS of pediatric cancer cell lines to identify multiple opportunities for drug repurposing: Primary screen for Saos-2 cells (AID 1347097). Further: on the % scale 0 is the no-effect control and ±100 the full control effect; nearly all actives have a fitted effect of over 40% in size. A digest of the protocol:
as §1

Assay [5] in a line: qHTS of pediatric cancer cell lines to identify multiple opportunities for drug repurposing: Primary screen for NB1643 cells (AID 1347099).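 Further: plate controls were DMSO neutral control for no effect and bortezomib positive control for full effect; nearly all actives have a fitted effect of over 50% in size.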 The method in brief: as §1
Assay [6] can be described thus: qHTS of pediatric cancer cell lines to identify multiple opportunities for drug repurposing: Primary screen for LAN-5 cells (AID 1347100).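 Further: plate controls were DMSO neutral control for no effect and bortezomib positive control for full effect.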 A digest of the protocol:
(§2)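 Cells (500-1,000/well) in growth media were settled 5 h at 37 degrees C, then given compounds for 48 h. Viability was read as CellTiter-Glo luminescence. Primary runs used MIPE at 11 points (0.78 nM-46 µM) and NPC at 8 points (0.59 nM-46 µM); follow-ups used 11 points.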

A short description of assay [7]: qHTS of pediatric cancer cell lines to identify multiple opportunities for drug repurposing: Primary screen for BT-12 cells (AID 1347101).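 Further: plate controls were DMSO for no effect and bortezomib positive control for full effect; nearly all actives have a fitted effect of over 25% in size.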 The method in brief: (§3)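 Cells (500-1,000/well) rested 5 h, then received compounds for 48 h; metabolically active cells were measured by CellTiter-Glo luminescence. Final concentrations spanned up to 46 µM (MIPE, 11-point) or 0.59 nM-46 µM (NPC, 8-point) in primary screens, 11-point in follow-ups.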

Assay [8] in a line: qHTS of pediatric cancer cell lines to identify multiple opportunities for drug repurposing: Primary screen for U-2 OS cells (AID 1347096).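 Further: plate controls were DMSO wells for no effect and bortezomib positive control wells for full effect; nearly all actives have a fitted effect of over 50% in size.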 The method in brief: as §2
A short description of assay [9]: qHTS of pediatric cancer cell lines to identify multiple opportunities for drug repurposing: Primary screen for SK-N-SH cells (AID 1347098).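 Further: DMSO served as neutral control and bortezomib at 2.3 µM as positive control; on the % scale 0 is the no-effect control and ±100 the full control effect; nearly all actives have a fitted effect of over 65% in size.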 The method in brief: as §3
A short description of assay [10]: qHTS of pediatric cancer cell lines to identify multiple opportunities for drug repurposing: Primary screen for BT-37 cells (AID 1347094).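 Further: series mostly up to about 57 µM; plate controls were DMSO for no effect and bortezomib for full effect.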 The method in brief: as §1

As to `CC(C(O)c1ccc(O)cc1)N1CCC(Cc2ccccc2)CC1` (stereo not drawn), the Potency entry in [1], in [2], in [3], in assay [4], in assay [5] and in assay [6] was “inactive” each time. Moreover, in assay [7], the Potency result was “inactive”.

As to `CC12CCC(CC1)C(C)(C)O2`, the Potency result in assay [1], in assay [2], in assay [3], in [8], in assay [9] and in assay [5] was “inactive” each time. Besides, the Potency entry in [6] and in [7] was “inactive” each time.

On to `C[C@]12CC[C@@H]3c4ccc(O)cc4CC[C@H]3[C@@H]1CCC2=O`, for which the Potency entry in [1], in assay [2], in assay [3], in assay [9], in assay [5] and in assay [6] was “inactive” each time.

With `N[C@@H](CSSC[C@H](N)C(=O)O)C(=O)O`, the activity change, negative = cytotoxic is -1.55% [at 0.597 µM] in assay [1]; -7.24% [at 0.597 µM] in assay [2]; -0.714% [at 0.597 µM] in assay [3]; -6.38% [at 0.597 µM] in assay [4]; -5.83% [at 0.597 µM] in assay [5]; 6.24% [at 0.597 µM] in assay [6]. For the same compound, the activity change, negative = cytotoxic in assay [7] is 5.67% [at 0.745 µM].

With `Cc1ccc(C(C)C)cc2c(C)ccc1-2`, the Potency entry in assay [1], in assay [2], in assay [3], in assay [9], in assay [5] and in assay [6] was “inactive” each time. For the same compound, the Potency entry in assay [7] was “inactive”.

Regarding `COc1ccc(Cl)cc1C(=O)NCCc1ccc(S(=O)(=O)NC(=O)NC2CCCCC2)cc1`, the Potency entry in assay [1], in [10], in assay [3], in assay [8], in [4] and in [9] was “inactive” each time. Besides, the Potency result in assay [5], in [6] and in assay [7] was “inactive” in each case.

With `NC(=O)NC(=O)Cc1ccccc1`, the Potency entry in [1], in [2], in assay [3], in assay [8], in [9] and in [5] was “inactive” in each case. Also, the Potency entry in assay [6] and in assay [7] was “inactive” each time.

`O=S(=O)(O)c1cc(I)c(O)c2ncccc12`: the Potency entry in assay [1], in assay [2], in assay [3], in assay [8], in assay [4] and in [9] was “inactive” in each case. Further, the Potency entry in [5], in assay [6] and in assay [7] was “inactive” throughout.

`C[C@H]1O[C@@H](n2cc(F)c(=O)[nH]c2=O)[C@H](O)[C@@H]1O`: the Potency entry in assay [1], in assay [10], in assay [8], in assay [4], in [9] and in [5] was “inactive” each time. Moreover, the Potency result in assay [6] and in assay [7] was “inactive” in each case. The Potency in assay [3] is 2.99 µM (active).

For the compound `NC(CSCC(=O)O)C(=O)O` (stereo not drawn), the Potency entry in [1], in assay [2], in [3], in [8], in assay [9] and in assay [5] was “inactive” in each case. Also, the Potency entry in [6] and in assay [7] was “inactive” throughout.

On to `CCOc1ccc2ccccc2c1C(=O)N[C@@H]1C(=O)N2[C@@H]1SC(C)(C)[C@@H]2C(=O)O`, for which the Potency result in assay [1], in assay [2], in assay [3], in [8], in [4] and in [9] was “inactive” throughout. Moreover, the Potency entry in [5], in [6] and in assay [7] was “inactive” throughout.

In the case of `Nc1ccc(S(=O)(=O)Nc2ccc(Cl)nn2)cc1`, the Potency result in assay [1], in assay [2], in [3], in [8], in assay [9] and in [5] was “inactive” in each case. Besides, the Potency entry in assay [6] and in assay [7] was “inactive” each time.

In the case of `CC(CN1c2ccccc2Sc2ccccc21)N(C)C` (stereo not drawn), the Potency result in assay [1], in [2], in assay [3], in [8], in [5] and in assay [6] was “inactive” in each case.

As to `O=c1cc(CO)occ1O`, the Potency result in assay [1], in [2], in [3], in assay [4], in assay [9] and in assay [5] was “inactive” in each case. Also, the Potency result in assay [6] and in assay [7] was “inactive” in each case.

In the case of `O=C(O)[C@H](O)c1ccccc1`, the Potency entry in assay [1], in [2], in assay [3], in assay [8], in [4] and in [9] was “inactive” throughout. Also, the Potency result in assay [5], in [6] and in assay [7] was “inactive” throughout.

On to `Nc1cc(=O)[nH]c(N)n1`, for which the Potency result in [1], in assay [2], in [3], in [8], in assay [5] and in assay [6] was “inactive” throughout. Also, the Potency result in [7] is “inactive”.

Turning to `COc1ccc2cc1Oc1cc3c(cc1OC)CC[N+](C)(C)[C@H]3Cc1ccc(cc1)Oc1c(OC)c(OC)cc3c1[C@@H](C2)[N+](C)(C)CC3`, the Potency entry in assay [1], in assay [2], in assay [3], in assay [8], in assay [4] and in [9] was “inactive” throughout. Further, the Potency entry in assay [5], in assay [6] and in [7] was “inactive” in each case.

For `CC1=C(/C=C/C(C)=C/C=C/C(C)=C/C(=O)O)C(C)(C)CCC1`, the Potency result in assay [1], in assay [10], in assay [3], in [8], in assay [4] and in assay [9] was “inactive” throughout. In addition, the Potency result in assay [5], in [6] and in assay [7] was “inactive” in each case.

As to `CCCCN(CCCC)CCCOC(=O)c1ccc(N)cc1`, the Potency entry in assay [1], in assay [2], in [3], in [8], in [9] and in assay [5] was “inactive” each time. In addition, the Potency entry in assay [6] and in [7] was “inactive” each time.

Consider `CN(C)CCCO[C@@H]1[C@H]2OC(C)(C)O[C@H]2O[C@@H]1C(O)CO` (stereo partly drawn), for which the Potency entry in assay [1], in assay [2], in assay [3], in [8], in assay [4] and in assay [9] was “inactive” throughout. Besides, the Potency result in [5], in assay [6] and in assay [7] was “inactive” throughout.

In the case of `CC(=O)CCC(=O)O`, the Potency result in assay [1], in assay [2], in assay [3], in [8], in assay [4] and in assay [9] was “inactive” each time. The Potency entry in assay [5], in assay [6] and in [7] was “inactive” in each case.

As to `Cc1ncc([N+](=O)[O-])n1CC(O)CCl` (stereo not drawn), the Potency result in assay [1], in [2], in assay [3], in assay [8], in assay [9] and in assay [5] was “inactive” in each case. Moreover, the Potency entry in assay [6] and in [7] was “inactive” in each case.

Regarding `CCCCc1ncc(/C=C(\Cc2cccs2)C(=O)O)n1Cc1ccc(C(=O)O)cc1`, the Potency entry in assay [1], in assay [2], in [3], in assay [4], in assay [9] and in assay [5] was “inactive” in each case. Further, the Potency entry in assay [6] and in assay [7] was “inactive” each time.

As to `CC(=O)Oc1ccc(C2(c3ccc(OC(C)=O)cc3)C(=O)Nc3ccccc32)cc1`, the Potency result in assay [1], in [10], in assay [3], in [8], in assay [4] and in assay [9] was “inactive” in each case. In addition, the Potency entry in assay [5], in assay [6] and in [7] was “inactive” each time.

As to `COc1ccc(S(=O)(=O)Nc2nnc(CC(C)C)s2)cc1`, the Potency result in assay [1], in [2], in [3], in assay [8], in [9] and in [5] was “inactive” each time. For the same compound, the Potency entry in assay [6] and in assay [7] was “inactive” each time.

As for `COC(=O)[C@H]1[C@H]2C[C@@H]3c4[nH]c5cc(OC)ccc5c4CCN3C[C@H]2C[C@@H](OC(=O)COc2ccc(OC)cc2)[C@@H]1OC`, the Potency entry in assay [1], in [10], in assay [3], in assay [8], in assay [4] and in assay [9] was “inactive” in each case. Further, the Potency entry in assay [5], in [6] and in assay [7] was “inactive” in each case.

Consider `CC(=O)O[C@@]12CO[C@@H]1C[C@H](O)[C@@]1(C)C(=O)[C@H](O)C3=C(C)[C@@H](OC(=O)[C@H](O)[C@@H](NC(=O)OC(C)(C)C)c4ccccc4)C[C@@](O)([C@@H](OC(=O)c4ccccc4)[C@H]21)C3(C)C`, for which the Potency in assay [1] and in assay [2] was 1 nM (active) in each case. Besides, the Potency entry in assay [8] is “inactive”.

As to `C[C@@H]1C[C@H]2[C@@H]3C[C@H](F)C4=CC(=O)C=C[C@]4(C)[C@@]3(F)[C@@H](O)C[C@]2(C)[C@@]1(O)C(=O)CO`, the Potency result in assay [1], in [2], in [3], in assay [8], in assay [9] and in [5] was “inactive” each time. Besides, the Potency entry in assay [6] and in assay [7] was “inactive” throughout.

Regarding `CCCCCCCCCCCCCCCCCCOCC(O)CO` (stereo not drawn), the Potency entry in assay [1], in assay [2], in [3], in [8], in [4] and in assay [9] was “inactive” in each case. The Potency result in assay [5], in assay [6] and in assay [7] was “inactive” in each case.

For the compound `NC(=O)c1ncn([C@@H]2O[C@H](CO)[C@@H](O)[C@H]2O)c1N`, the Potency entry in assay [1], in assay [2], in [3], in assay [8], in [9] and in [5] was “inactive” in each case. Further, the Potency entry in assay [6] and in [7] was “inactive” each time.

In the case of `OC[C@H]1O[C@@H](O[C@@H]2[C@@H](CO)O[C@](O)(CO)[C@H]2O)[C@H](O)[C@@H](O)[C@H]1O`, the Potency result in assay [1], in [2], in [3], in assay [8], in assay [4] and in assay [9] was “inactive” throughout. Further, the Potency entry in assay [5], in assay [6] and in [7] was “inactive” in each case.
